# Laboratory results as given in PubChem BioAssay (EPA / NIEHS).
# Records with an inconclusive call do not appear. Active and inactive are the calls of the source. The calls were made as follows: active = hit-call score of the fitted dose curve at least 0.9, where 1 is the maximum; inconclusive = response in the unintended direction; inactive = score below 0.9.
# Assays:
# [1] = system: Sodium/Iodide Symporter (NIS), SLC5A5 (gene 6528); experiment: CPHEA_Stoker_NIS_Inhibition_RAIU: CPHEA's Radioactive Iodide Uptake (RAIU) Assay for Sodium/Iodide Symporter (NIS) Inhibition, Stoker and Laws Labs (AID 2283841)
# Method in brief: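 Test chemicals, six concentrations from 0.001 to 100uM in 0.5% DMSO, were co-incubated with carrier-free 125I (final 329pM) on hNIS-HEK293T-EPA monolayers in pH 7.4 HEPES-buffered HBSS. Plates stood 2 hours at room temperature, then were washed cold and counted.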
# [2] = CPHEA_Stoker_NIS_Cytotoxicity: Cytotoxicity Assessment for CPHEA's Radioactive Iodide Uptake (RAIU) Assay for Sodium/Iodide Symporter (NIS) Inhibition, Stoker and Laws Labs (AID 2283897);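 as to AC50: active means loss of ATP signal versus DMSO meaning cytotoxicity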
# Method in brief: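 Viability in hNIS-HEK293T-EPA cells is scored as a drop in luciferase-detected ATP following 2-hour room-temperature exposure (0.001–100uM; triplicate wells, three cell passages), with DMSO as negative control.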
# PGR (gene 5241) [3] = molecular target: PGR (gene 5241) (UniProt P06401); experiment: TOX21_PR_BLA_Followup_Antagonist_ratio: Tox21 HEK293 Progesterone Receptor (PR) Antagonism Beta-lactamase Follow-Up Assay, Ratio (AID 2283934);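 also: PR-UAS-bla HEK293T cells stimulated with 1 nM R5020 agonist for 16 hr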
# Sequence of PGR (gene 5241) (P06401 whole entry, looked up): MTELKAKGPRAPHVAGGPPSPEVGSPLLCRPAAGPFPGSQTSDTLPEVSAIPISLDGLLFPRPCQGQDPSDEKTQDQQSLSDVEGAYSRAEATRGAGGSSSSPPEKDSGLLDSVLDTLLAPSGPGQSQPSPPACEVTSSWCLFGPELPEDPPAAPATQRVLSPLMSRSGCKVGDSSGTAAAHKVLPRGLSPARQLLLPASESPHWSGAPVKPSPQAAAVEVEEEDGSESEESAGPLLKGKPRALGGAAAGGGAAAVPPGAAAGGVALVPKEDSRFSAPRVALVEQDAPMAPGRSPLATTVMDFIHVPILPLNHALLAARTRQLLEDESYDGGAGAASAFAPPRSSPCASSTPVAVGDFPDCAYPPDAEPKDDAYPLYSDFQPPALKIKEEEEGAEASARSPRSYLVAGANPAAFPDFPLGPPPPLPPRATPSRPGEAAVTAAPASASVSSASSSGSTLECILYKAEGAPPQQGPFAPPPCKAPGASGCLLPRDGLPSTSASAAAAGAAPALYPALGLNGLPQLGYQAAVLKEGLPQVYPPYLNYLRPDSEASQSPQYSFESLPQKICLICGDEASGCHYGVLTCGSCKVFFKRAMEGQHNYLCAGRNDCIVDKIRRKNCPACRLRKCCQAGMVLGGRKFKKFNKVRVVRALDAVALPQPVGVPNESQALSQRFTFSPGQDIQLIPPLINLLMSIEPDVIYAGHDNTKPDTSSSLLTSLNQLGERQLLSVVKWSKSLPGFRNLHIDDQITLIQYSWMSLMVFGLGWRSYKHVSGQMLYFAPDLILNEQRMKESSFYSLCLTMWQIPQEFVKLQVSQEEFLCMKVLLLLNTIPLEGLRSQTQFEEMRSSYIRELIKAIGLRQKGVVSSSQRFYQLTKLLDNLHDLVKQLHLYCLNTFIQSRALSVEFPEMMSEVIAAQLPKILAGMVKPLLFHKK
# Method in brief: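 Readout is the blue/green (ch2/ch1) substrate cleavage ratio after 2 hours at room temperature, following 16 hr co-treatment of PR-bla HEK293T cells with compound and 1nM promegestone. Multiplexed CellTiter-Glo viability flags cytotoxicity; DMSO baseline.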
# [4] = TOX21_PR_BLA_Followup_Agonist_viability: Viability Assessment in the Tox21 HEK293 Progesterone Receptor (PR) Agonism Beta-lactamase Follow-Up Assay (AID 2283935);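 also: signal loss means lower viability so actives are cytotoxic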
# Method in brief: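 Run multiplexed with the beta-lactamase FRET read, this endpoint measures ATP by CellTiter-Glo luminescence (30 min, room temperature). PR-UAS-bla HEK293T cells received compound 6 hr after plating and were then incubated 16 hr at 37C in 2% stripped serum.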
# [5] = TOX21_PR_BLA_Followup_Antagonist_viability: Viability Assessment in the Tox21 HEK293 Progesterone Receptor (PR) Antagonism Beta-lactamase Follow-Up Assay (AID 2283936);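 also: cells exposed to compound with R5020 agonist for 16 h; hits lower the luminescence signal meaning cytotoxicity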
# Method in brief: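 PR-UAS-bla HEK293T cells in medium with 2% charcoal-stripped FBS were treated with compounds plus R5020 for 16 hr at 37C. After the beta-lactamase read, CellTiter-Glo was added to the same wells and luminescence read after 30 min at room temperature.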
# PGR (gene 5241) [6] = molecular target: PGR (gene 5241) (UniProt P06401); experiment: TOX21_PR_LUC_Followup_Antagonist: Tox21 HEK293 Progesterone Receptor (PR) Antagonism Luciferase Follow-Up Assay (AID 2283938);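 also: curve fitted upward as signal gain over DMSO baseline despite antagonist label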
# Method in brief: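 HEK293-PR-A-luc cells were precultured 5 days in medium with 10% charcoal-stripped FBS, seeded 3,000/well, then exposed to compounds in DMSO for 16 h at 37C. Luciferase was read by ONE-Glo luminescence after 30 min at room temperature.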
# [7] = TOX21_PR_LUC_Followup_Antagonist_viability: Viability Assessment in the Tox21 HEK293 Progesterone Receptor (PR) Antagonism Luciferase Follow-Up Assay (AID 2283940)
# Method in brief: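 Viability counter-readout: cellular ATP measured by luciferase luminescence after 16 h compound exposure at 37C of HEK293-PR-A-luc cells, which had been cultured in charcoal-stripped serum and seeded 5 h beforehand.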
# [8] = TOX21_PR_LUC_Followup_Agonist_viability: Viability Assessment in the Tox21 HEK293 Progesterone Receptor (PR) Agonism Luciferase Follow-Up Assay (AID 2283941);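 also: loss of signal means cytotoxicity so actives lower viability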
# Method in brief: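 Cytotoxicity counter-readout in the PR-A luciferase reporter line HEK293, with 16 h compound exposure at 37C after cells were cultured in charcoal-stripped serum. Cellular ATP quantified by CellTiter-Glo luminescence.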
# [9] = molecular target: Thyroid hormone receptor alpha (Rattus norvegicus) + Thyroid hormone receptor beta (Rattus norvegicus) (UniProt P18113+P63059); experiment: TOX21_TR_LUC_GH3_Antagonist_Followup: Tox21 GH3 Thyroid Hormone Receptor Antagonism Luciferase Follow-Up Assay (AID 2283942)
# Method in brief: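 Loss of T3-driven (1.0 nM final) reporter activity in GH3 cells was read by ONE-Glo luminescence after 24 h incubation at 37C; 15-point compound series spanned 92 uM to 5nM final, 1,500 cells/well.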
smiles,measurement,setting,value
COCCOc1cc2cc(C(=O)NC3CCN(C(C)C)CC3)n(CC(=O)Nc3ccc(Cl)cn3)c2cn1,outcome,[1],inactive
same,outcome,[2],inactive
O=C(CCCCCCCCc1cccnc1)N1CCC(C=C(c2ccccc2)c2ccccc2)CC1,outcome,[1],inactive
same,outcome,[2],inactive
Cc1[nH]cnc1C[C@H]1CCc2c(C)c3ccccc3n2C1=O,outcome,[1],inactive
same,outcome,[2],inactive
O=P(OC(CCl)CCl)(OC(CCl)CCl)OC(CCl)CCl,outcome,[1],inactive
same,outcome,[2],inactive
same,AC50,PGR (gene 5241) [3],18.2 µM (active)
same,outcome,[4],inactive
same,outcome,[5],inactive
same,AC50,PGR (gene 5241) [6],46.1 µM (active)
same,outcome,[7],inactive
same,outcome,[8],inactive
CN(C)c1ccc(N=NS(=O)(=O)O)cc1,outcome,[2],inactive
CC(C)c1cccc(C(C)C)c1N1C(=O)c2ccc(O)cc2C1=O,outcome,[1],inactive
same,outcome,[2],inactive
same,AC50,PGR (gene 5241) [3],15.7 µM (active)
same,outcome,[4],inactive
same,outcome,[5],inactive
same,AC50,PGR (gene 5241) [6],17.3 µM (active)
same,outcome,[7],inactive
same,outcome,[8],inactive
same,outcome,[9],inactive
O=C(O)c1cc(N=Nc2ccc(S(=O)(=O)Nc3ccccn3)cc2)ccc1O,outcome,[1],inactive
same,outcome,[2],inactive
CC(C)(O)c1coc(S(=O)(=O)NC(=O)Nc2c3c(cc4c2CCC4)CCC3)c1,outcome,[2],inactive
CCOC(=O)COc1ccc2c(c1)CC(NCC(O)c1cccc(Cl)c1)CC2 (stereo not drawn),outcome,[1],inactive
same,outcome,[2],inactive
CN(C)c1ccc(Cc2ccc(N(C)C)cc2)cc1,outcome,[1],inactive
same,outcome,[2],inactive
CCOc1cccc(-n2cc(C(=O)N3CCN(c4cc(C(=O)O)c5ccccc5c4)CC3)nc2-c2ccc(C)cc2)c1,AC50,[1],83.6 µM (active)
same,AC50,[2],6.27 µM (active)
